Results filed as inconclusive are left out. Calls of active or inactive are those of the source. Unless noted, calls come from the whole dose curve.

Assay [1] can be described thus: qHTS for Inhibitors of the Functional Ribonucleoprotein Complex (vRNP) of Lassa (LASV) Arenavirus: LASV Primary Screen - GLuc reporter signal (AID 1347082; calls by dose curve; tested in HEK293 reporter line; note: nearly all actives have a fitted effect of over 60% in size; note: potency is the fitted concentration of half-maximal effect). (Quantitative high-throughput screening tests each substance at several concentrations.)
Assay [2] can be described thus: qHTS for Inhibitors of the Functional Ribonucleoprotein Complex (vRNP) of Lassa (LASV) Arenavirus: Viability assay - alamar blue signal for LASV Primary Screen (AID 1347083; calls by dose curve; tested in HEK293 reporter line; note: nearly all actives have a fitted effect of over 80% in size; note: potency is the fitted concentration of half-maximal effect).
Assay [3] is described as follows: qHTS for Inhibitors of the Functional Ribonucleoprotein Complex (vRNP) of Lymphocytic Choriomeningitis Arenaviruses (LCMV): Viability assay - alamar blue signal for LCMV Primary Screen (AID 1347085; calls by dose curve; tested in HEK293 reporter line; note: nearly all actives have a fitted effect of over 80% in size; note: potency is the fitted concentration of half-maximal effect).
Assay [4] deals with Nucleoprotein (Lymphocytic choriomeningitis virus (strain Armstrong)) (UniProt P09992). The experiment in a line: qHTS for Inhibitors of the Functional Ribonucleoprotein Complex (vRNP) of Lymphocytic Choriomeningitis Arenaviruses (LCMV): LCMV Primary Screen - GLuc reporter signal (AID 1347086). Note: nearly all actives have a fitted effect of over 70% in size. Note: potency is the fitted concentration of half-maximal effect.
Chain of Nucleoprotein (Lymphocytic choriomeningitis virus (strain Armstrong)) (P09992 whole entry, looked up): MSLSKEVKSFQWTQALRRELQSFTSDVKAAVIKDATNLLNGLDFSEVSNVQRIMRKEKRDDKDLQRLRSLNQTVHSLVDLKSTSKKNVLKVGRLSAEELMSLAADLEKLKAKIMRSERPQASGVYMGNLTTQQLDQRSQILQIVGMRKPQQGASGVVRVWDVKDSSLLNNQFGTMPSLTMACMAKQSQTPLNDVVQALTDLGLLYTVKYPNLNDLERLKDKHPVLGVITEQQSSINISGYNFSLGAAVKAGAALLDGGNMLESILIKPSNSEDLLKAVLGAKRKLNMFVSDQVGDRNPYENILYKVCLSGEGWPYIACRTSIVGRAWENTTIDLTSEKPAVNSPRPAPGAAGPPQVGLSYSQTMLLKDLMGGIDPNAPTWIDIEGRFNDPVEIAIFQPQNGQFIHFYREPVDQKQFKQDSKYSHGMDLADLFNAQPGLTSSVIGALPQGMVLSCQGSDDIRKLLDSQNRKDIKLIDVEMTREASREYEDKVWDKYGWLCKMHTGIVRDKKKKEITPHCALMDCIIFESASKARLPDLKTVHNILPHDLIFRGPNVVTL
Assay [5] in a line: Confirmatory qHTS to identify inhibitors of SARS-CoV-2 cell entry (AID 1645844). Note: potency is the fitted concentration of half-maximal effect; nearly all actives have a fitted effect of over 45% in size. The gist of the method:
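HEK293-ACE2 cells (Expi293F stably expressing human ACE2) were pretreated with compounds for 1 hr at 37C, then infected with MLV-based particles carrying Wuhan-Hu-1 spike (C-terminal 19-aa truncation). Luciferase luminescence read after 48 hr; normalized to spike PP (100%) and bald PP (0%).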

A short description of assay [6]: Cytotoxicity counterscreen for inhibitors of SARS-CoV-2 cell entry (AID 1645845). Note: nearly all actives have a fitted effect of over 50% in size. In a few lines: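 Expi293F/hACE2 cells seeded overnight; cpd pin-transferred in DMSO, 1 h preincubation, + media, 48 h 37 C 5% CO2; ATPLite 1step luminescence; normalized to cells and no cells.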
In general terms: A counterscreen serves to expose hits that act by an unwanted route or on another target.

A short description of assay [7]: Primary qHTS to identify inhibitors of SARS-CoV-2 cell entry (AID 1645846). Note: nearly all actives have a fitted effect of over 45% in size. To be noted: activity change, negative = inhibition: at 57.1 µM (top of the series) unless noted. In a few lines: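 Using luciferase-reporting pseudoviruses carrying Wuhan-Hu-1 spike, the screen tracks entry into stably ACE2-expressing cells over 48 hr. Activity is expressed relative to spike particles versus particles lacking any fusion protein.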

Assay [8] in a line: VSVG counterscreen qHTS to identify inhibitors of SARS-CoV-2 cell entry (AID 1645847). Note: potency is the fitted concentration of half-maximal effect; nearly all actives have a fitted effect of over 65% in size. The gist of the method:
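Entry of VSV-G pseudotyped particles into human ACE2-expressing HEK293 cells was measured by luciferase luminescence 48 h after infection, with compound added 1 h beforehand.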

Assay [9] is described as follows: Primary qHTS for small molecule stabilizers of the endoplasmic reticulum resident proteome: Secreted ER Calcium Modulated Protein (SERCaMP) assay (AID 1508630; active = well fitted inhibition curve with a large enough effect; note: % is set by controls: 0 for no effect and ±100 for the full control effect). The gist of the method:
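GLuc-SERCaMP-expressing SH-SY5Y cells, pretreated 16 h with compound, are challenged with thapsigargin to empty ER calcium stores; after 4 h, coelenterazine is added directly to the medium and luminescence is imaged.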

For assay [10], the target named is Cytochrome P450 2C19 (Homo sapiens) (UniProt P33261). The assay can be described thus: qHTS Assay for Inhibitors and Substrates of Cytochrome P450 2C19 (AID 899; active = well fitted inhibition curve with a large enough effect; note: nearly all actives have a fitted effect of over 60% in size; note: potency is the fitted concentration of half-maximal effect). The gist of the method: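 NADPH-dependent conversion of Luciferin-H EGE (10uM, at KM) by 5nM enzyme in 50mM KPO4, 60 min at 37C following 10 min compound preincubation. Stopped with luciferin detection buffer; luminescence read after 20 min.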
Chain of Cytochrome P450 2C19 (Homo sapiens) (P33261 whole entry, looked up): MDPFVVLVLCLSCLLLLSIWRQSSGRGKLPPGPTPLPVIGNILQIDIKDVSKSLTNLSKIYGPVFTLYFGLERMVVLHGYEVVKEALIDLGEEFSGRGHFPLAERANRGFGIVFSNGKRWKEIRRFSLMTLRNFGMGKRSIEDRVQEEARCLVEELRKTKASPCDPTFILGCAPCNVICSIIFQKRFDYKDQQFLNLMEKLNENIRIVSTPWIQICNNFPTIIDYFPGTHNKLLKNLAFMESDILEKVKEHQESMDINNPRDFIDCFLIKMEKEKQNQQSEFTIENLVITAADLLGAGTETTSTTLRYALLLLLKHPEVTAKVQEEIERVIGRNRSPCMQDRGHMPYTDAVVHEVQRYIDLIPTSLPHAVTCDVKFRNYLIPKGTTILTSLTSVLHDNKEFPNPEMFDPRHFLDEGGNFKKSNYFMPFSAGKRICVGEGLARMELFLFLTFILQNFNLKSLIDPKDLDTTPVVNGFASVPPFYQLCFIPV

Assay [11] can be described thus: qHTS Assay for Lipid Storage Modulators (AID 1519). Particulars: Drosophila S3 cells, BODIPY lipid droplet/cell ratio, laser cytometry, cells loaded with oleic acid. In a few lines: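 Cells seeded at 5,000 per well were treated with compounds over a concentration series and loaded with oleic acid (400 uM, as added). Lipid droplet fluorescence (488 nm excitation, 500-530 nm channel) was read by laser-scanning cytometry and normalized to 20 uM Triacsin C.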

Assay [12] can be described thus: qHTS profiling of the MIPE4 collection as inhibitors of Plasmodium falciparum (DD2) proliferation (AID 743345; call rule not given here). To be noted: P. falciparum Dd2 in erythrocytes, SYBR Green DNA, 72 h; at 28.5 µM (top of the series) unless noted. In a few lines: (§1)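 Erythrocytes infected with P. falciparum (0.3% parasitemia, 2.5% hematocrit) incubated with compounds 72 h at 37 C, 5% CO2. Lysis with saponin/Triton buffer containing SYBR Green I, overnight at room temperature in the dark; DNA fluorescence (485/535 nm) normalised to 0.29 uM artemisinin and DMSO.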

Assay [13] is described as follows: qHTS profiling of the MIPE4 collection as inhibitors of Plasmodium falciparum (DD2) proliferation (Rep 2) (AID 743346; call rule not given here). Particulars: P. falciparum Dd2 in erythrocytes, SYBR Green DNA, 72 h; at 28.5 µM (top of the series) unless noted. In a few lines: as §1
The nature of assay [14]: AP1 Signaling Pathway (AID 357; active = well fitted curve in either direction with a large enough effect, not every such curve was filed as active;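 note: ME-180 reporter cells stimulated with EGF at its EC50 level; % is set by controls: 0 for no effect and ±100 for the full control effect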). In a few lines: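 Cells are seeded overnight, exposed to compound titrations and an EC50 level of EGF for 5 hours at 37 °C, then loaded with CCF4 dye for 2.5 hours. Beta-lactamase activity under the AP-1 element is read as a blue/green ratio.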
Assay [15] concerns the target Cytochrome P450 1A2 (Homo sapiens) (UniProt P05177). The experiment in a line: p450-cyp1a2 (AID 410). Note: potency is the fitted concentration of half-maximal effect. In a few lines:
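20nM CYP1A2 with 100uM Luciferin-ME (at Km) in 100mM KPO4; compound preincubated 10 min, NADPH regeneration added, 60 min at room temperature. Luciferin quantified by luminescence after detection reagent; normalized to 57 uM furafylline.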

Assay [16] can be described thus: Stat Signaling Pathway (AID 446; active = well fitted curve in either direction with a large enough effect, not every such curve was filed as active;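 note: ME-180 cervical cancer cells given 40 pM IL-6 alongside compound; SIE-controlled beta-lactamase reporter measured as 460/530 nm FRET emission ratio; % is set by controls: 0 for no effect and ±100 for the full control effect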). The gist of the method:
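ME-180 cells carrying a SIE-driven beta-lactamase reporter are stimulated with 40 pM IL-6 for 5 h at 37C in the presence of compound. The 460/530 nm FRET substrate ratio is read after 2.5 h at RT. Data are normalised to 300 pM IL-6 and to 125 nM JAK inhibitor controls.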

In assay [17] the target is Glucocorticoid receptor (Homo sapiens) (UniProt P04150). The assay can be described thus: GR-EFC Redistribution (AID 451). Note: potency is the fitted concentration of half-maximal effect. To be noted: CHO-K1 GR-EFC translocation, beta-gal luminescence, 2 h. The gist of the method: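 CHO-K1 cells stably expressing nuclear-localized β-gal enzyme acceptor and GR fused C-terminally to the enzyme donor fragment; ligand-driven nuclear translocation restores β-gal by complementation. Compounds titrated up to 46 uM final, 2 h at 37 °C; luminescence read.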
Chain of Glucocorticoid receptor (Homo sapiens) (P04150 whole entry, looked up, the tested form may be a part): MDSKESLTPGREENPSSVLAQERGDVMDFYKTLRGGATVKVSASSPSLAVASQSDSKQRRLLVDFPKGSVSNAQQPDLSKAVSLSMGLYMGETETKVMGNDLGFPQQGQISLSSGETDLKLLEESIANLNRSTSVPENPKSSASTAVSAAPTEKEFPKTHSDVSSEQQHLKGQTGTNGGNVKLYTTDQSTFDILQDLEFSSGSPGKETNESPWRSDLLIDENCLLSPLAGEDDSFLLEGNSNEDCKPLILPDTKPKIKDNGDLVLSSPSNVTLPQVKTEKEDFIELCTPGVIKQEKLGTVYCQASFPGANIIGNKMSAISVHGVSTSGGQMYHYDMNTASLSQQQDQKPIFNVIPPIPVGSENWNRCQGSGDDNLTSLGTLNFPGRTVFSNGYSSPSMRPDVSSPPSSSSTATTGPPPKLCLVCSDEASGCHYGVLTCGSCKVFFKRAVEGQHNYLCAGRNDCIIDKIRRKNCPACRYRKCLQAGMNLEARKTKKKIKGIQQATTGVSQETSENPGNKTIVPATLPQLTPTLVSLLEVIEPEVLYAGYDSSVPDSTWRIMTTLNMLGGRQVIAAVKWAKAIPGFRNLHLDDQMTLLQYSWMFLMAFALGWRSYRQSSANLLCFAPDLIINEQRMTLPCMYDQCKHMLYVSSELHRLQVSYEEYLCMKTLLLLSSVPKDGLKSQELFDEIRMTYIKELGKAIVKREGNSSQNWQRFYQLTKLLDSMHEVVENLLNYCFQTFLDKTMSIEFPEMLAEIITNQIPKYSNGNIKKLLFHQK

The target of assay [18] is Mitogen-activated protein kinase 10 (Mus musculus) (UniProt Q61831). The assay can be described thus: JNK3 AlphaScreen Assay (AID 530; active = well fitted curve in either direction with a large enough effect, not every such curve was filed as active;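 note: kinase came from lysate of stimulated human HepG2 cells; signal reports phosphorylation of biotinylated GST-cJun 1-79 at Ser73 with 10 µM ATP; % is set by controls: 0 for no effect and ±100 for the full control effect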). The gist of the method:
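Inhibitors reduce antibody binding to phosphorylated biotin-cJun, lowering AlphaScreen luminescence. Lysates from HepG2 cells pre-activated by IL-1beta plus TNF-alpha supplied JNK3; compounds were titrated.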

The target in assay [19] is 3',5'-cyclic-AMP phosphodiesterase 4B (Homo sapiens) (UniProt Q07343). The assay can be described thus: qHTS Assay for Inhibitors of PDE-IV (AID 607; active = well fitted activation curve with a large enough effect in the main read-out, with a control signal flat, not every such curve was filed as active; note: % of control where 0% means no effect). The gist of the method: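 HEK293 ACTOne cells with CNG channel (1000/well), endogenous PDE4; membrane potential dye, compounds up to 22.9 uM final. Fluorescence Ex 535/Em 590; RO 20-1724 (100 uM final) as reference.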
Chain of 3',5'-cyclic-AMP phosphodiesterase 4B (Homo sapiens) (Q07343 whole entry, looked up): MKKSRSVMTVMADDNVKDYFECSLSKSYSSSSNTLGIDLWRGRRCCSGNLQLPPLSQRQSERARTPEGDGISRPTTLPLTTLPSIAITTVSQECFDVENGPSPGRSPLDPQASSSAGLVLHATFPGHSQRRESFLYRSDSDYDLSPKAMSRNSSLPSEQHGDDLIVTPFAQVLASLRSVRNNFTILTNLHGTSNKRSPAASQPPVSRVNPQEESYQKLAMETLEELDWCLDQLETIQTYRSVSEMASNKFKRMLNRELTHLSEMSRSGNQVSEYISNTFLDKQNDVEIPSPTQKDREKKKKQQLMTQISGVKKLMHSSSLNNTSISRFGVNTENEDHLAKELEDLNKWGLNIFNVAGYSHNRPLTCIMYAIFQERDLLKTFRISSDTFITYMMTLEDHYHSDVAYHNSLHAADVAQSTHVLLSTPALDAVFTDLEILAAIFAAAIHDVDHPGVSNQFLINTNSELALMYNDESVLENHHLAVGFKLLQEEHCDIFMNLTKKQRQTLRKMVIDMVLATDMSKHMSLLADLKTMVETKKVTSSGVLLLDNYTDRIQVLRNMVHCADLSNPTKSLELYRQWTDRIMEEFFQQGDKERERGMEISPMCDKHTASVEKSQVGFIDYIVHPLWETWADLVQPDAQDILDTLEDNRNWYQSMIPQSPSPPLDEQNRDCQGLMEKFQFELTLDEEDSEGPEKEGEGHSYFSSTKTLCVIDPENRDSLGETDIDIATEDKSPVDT
The target of assay [20] is Cytochrome P450 2C9 (Homo sapiens) (UniProt P11712). The experiment in a line: qHTS Assay for Inhibitors and Substrates of Cytochrome P450 2C9 (AID 883; active = well fitted inhibition curve with a large enough effect; note: % is set by controls: 0 for no effect and ±100 for the full control effect; nearly all actives have a fitted effect of over 60% in size). The gist of the method: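 A luminogenic readout tracked human CYP2C9 (10nM) converting deoxyluciferin (100uM, at KM) in 25mM KPO4 during 60 min at 37C with regenerated NADPH. Values normalized to 57uM sulphaphenazole as complete inhibition.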
Chain of Cytochrome P450 2C9 (Homo sapiens) (P11712 whole entry, looked up): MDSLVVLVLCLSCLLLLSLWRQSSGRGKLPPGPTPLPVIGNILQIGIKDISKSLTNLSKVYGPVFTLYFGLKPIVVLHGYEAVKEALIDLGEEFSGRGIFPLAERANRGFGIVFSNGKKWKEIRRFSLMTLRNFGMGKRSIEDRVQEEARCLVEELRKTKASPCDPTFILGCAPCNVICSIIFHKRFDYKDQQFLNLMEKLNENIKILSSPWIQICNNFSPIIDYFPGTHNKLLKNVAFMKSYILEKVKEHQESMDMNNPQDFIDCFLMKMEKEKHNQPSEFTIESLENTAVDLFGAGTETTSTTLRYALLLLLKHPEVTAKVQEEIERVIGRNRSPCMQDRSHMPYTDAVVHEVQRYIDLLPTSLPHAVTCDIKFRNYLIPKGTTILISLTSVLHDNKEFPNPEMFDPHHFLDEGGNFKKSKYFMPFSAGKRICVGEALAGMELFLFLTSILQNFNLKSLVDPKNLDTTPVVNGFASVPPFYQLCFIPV

The target of assay [21] is Cytochrome P450 2D6 (Homo sapiens) (UniProt P10635). The assay can be described thus: qHTS Assay for Inhibitors and Substrates of Cytochrome P450 2D6 (AID 891; active = well fitted inhibition curve with a large enough effect; note: potency is the fitted concentration of half-maximal effect; nearly all actives have a fitted effect of over 60% in size). The gist of the method:
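Human CYP2D6 (5 nM) with 30 uM Luciferin-ME EGE (at Km) in 100 mM KPO4, compound preincubated 10 min, then NADPH regeneration system for 60 min at room temperature. Luciferin read by luminescence; normalized to 1.43 uM quinidine.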

Chain of Cytochrome P450 2D6 (Homo sapiens) (P10635 whole entry, looked up): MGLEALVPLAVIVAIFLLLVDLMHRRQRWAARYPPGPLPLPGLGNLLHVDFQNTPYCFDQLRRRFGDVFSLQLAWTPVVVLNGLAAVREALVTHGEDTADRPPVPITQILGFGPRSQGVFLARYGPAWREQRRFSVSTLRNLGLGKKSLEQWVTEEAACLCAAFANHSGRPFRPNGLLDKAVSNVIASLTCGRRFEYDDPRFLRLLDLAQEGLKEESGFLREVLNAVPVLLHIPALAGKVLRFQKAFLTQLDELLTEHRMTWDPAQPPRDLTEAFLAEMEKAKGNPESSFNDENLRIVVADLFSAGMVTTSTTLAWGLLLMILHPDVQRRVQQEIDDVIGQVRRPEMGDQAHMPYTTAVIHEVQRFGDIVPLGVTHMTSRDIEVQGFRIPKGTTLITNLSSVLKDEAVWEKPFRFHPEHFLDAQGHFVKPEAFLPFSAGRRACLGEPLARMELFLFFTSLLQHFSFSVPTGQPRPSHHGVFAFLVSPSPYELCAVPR
Chain of Cytochrome P450 1A2 (Homo sapiens) (P05177 whole entry, looked up): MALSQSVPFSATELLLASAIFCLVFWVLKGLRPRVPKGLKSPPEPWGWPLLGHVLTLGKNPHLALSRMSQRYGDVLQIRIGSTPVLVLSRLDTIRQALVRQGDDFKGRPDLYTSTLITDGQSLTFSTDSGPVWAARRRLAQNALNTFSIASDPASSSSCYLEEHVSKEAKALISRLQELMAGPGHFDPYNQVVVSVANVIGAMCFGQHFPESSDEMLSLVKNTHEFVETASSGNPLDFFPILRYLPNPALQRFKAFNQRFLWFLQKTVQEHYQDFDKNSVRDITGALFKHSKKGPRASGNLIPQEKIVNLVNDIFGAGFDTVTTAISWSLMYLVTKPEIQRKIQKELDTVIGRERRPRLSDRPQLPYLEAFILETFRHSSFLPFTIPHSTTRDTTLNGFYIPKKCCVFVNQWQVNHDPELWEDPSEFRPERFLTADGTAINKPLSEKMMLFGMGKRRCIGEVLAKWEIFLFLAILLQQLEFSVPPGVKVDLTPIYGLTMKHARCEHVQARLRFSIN

In the case of `O=C1NCCc2[nH]c(-c3ccncc3)cc21`, the Potency in assay [1] was 21.7 µM (active); in [2], 6.85 µM (active); in assay [3] it was 6.11 µM (active); in [4], 10.9 µM (active); in assay [5], 9.61 µM (active); in assay [8], 9.61 µM (active). For the same molecule, in [6], the Potency result was “inactive”. Also, the activity change, negative = inhibition in assay [7] is -95%.
For `N#CC1(c2cccc(C(=O)Nc3cc(Oc4ccc5nc(NC(=O)C6CC6)sc5n4)ccc3F)c2Cl)CC1`, the Potency entry in assay [1], in [2], in [3], in assay [4] and in assay [6] was “inactive” in each case. For the same molecule, the Potency in assay [5] is 2.71 µM (active). Besides, the activity change, negative = inhibition in assay [7] was -79.3%.
As to `CCN1C[C@]2(C)CC[C@H](OC)[C@]34C5C[C@@H]6CC[C@@](O)(C5C(=O)O6)C(C13)[C@@H](OC(=O)c1ccccc1)C24`, the Potency entry in assay [1], in assay [2], in assay [3], in [4] and in assay [9] was “inactive” throughout.
As for `CO[C@@H]1C(N(C)C(=O)c2ccccc2)C[C@H]2O[C@]1(C)n1c3ccccc3c3c4c(c5c6ccccc6n2c5c31)C(=O)NC4=O` (stereo not given in full), the Potency result in assay [1], in assay [3], in [4] and in assay [6] was “inactive” in each case. In addition, the Potency in assay [2] is 12.2 µM (active); in [5] it was 21.5 µM (active); in [8], 27.1 µM (active).
As to `O=C(O)Cc1cccc(OCCCN(Cc2cccc(C(F)(F)F)c2Cl)CC(c2ccccc2)c2ccccc2)c1`, the Potency entry in [1], in assay [2], in [3], in assay [4] and in assay [6] was “inactive” throughout.
`C1CC[C@H]([C@@]23C[C@H](C[C@H]4CCCN[C@H]42)[C@@H]2CCCCN2C3)NC1`: the Potency entry in [1], in [2], in assay [3], in assay [4] and in assay [9] was “inactive” in each case.
As to `C[C@]12CC[C@@H]3c4ccc(O)cc4C[C@@H](CCCCCCCCCS(=O)CCCC(F)(F)C(F)(F)F)[C@H]3[C@H]1CC[C@H]2O` (stereo not given in full), the Potency result in assay [1], in assay [2], in assay [3], in [4] and in assay [6] was “inactive” in each case.
For the molecule `CS(=O)(=O)N(Cc1ccco1)CC(O)Cn1c2ccccc2c2ccccc21` (stereo not given), the Potency entry in assay [1], in assay [2], in assay [3], in assay [4] and in assay [6] was “inactive” throughout. For the same molecule, in assay [5], the Potency is 6.81 µM (active). Moreover, in [7], the activity change, negative = inhibition was -37.4%.
On to `O=C1CCC[C@H]2[C@H]3CCCN4CCCC(=CN12)[C@@H]34`, for which the Potency result in assay [1], in [2], in [3], in assay [4] and in assay [9] was “inactive” throughout.
Consider `O=C1C[C@@H](c2ccc(O)cc2)Oc2cc(O)cc(O)c21`, for which the Potency in [10] is 7.94 µM (active). The activity change, negative = inhibition in assay [11] (at 25.7 µM (top of the series)) is 0.577% (inactive). Further, the figures for the max response in assay [11] (measured here: cell count channel max response) and in [11] (measured here: lipid channel max response) were -18.3% and -14.1%, respectively. The molecule also yielded a parasite growth remaining, % of DMSO control (lower = more inhibition) in assay [12] of 72.2%. In [13], this molecule came in with a parasite growth, % of control (lower = inhibition) of 56.8%. Moreover, the Potency entry in assay [1], in assay [2], in assay [3], in [4], in assay [6] and in [7] was “inactive” each time.
Turning to `CC1=C[C@@H]2c3cccc4[nH]cc(c34)C[C@H]2N(C)C1`, the outcome in assay [14], in assay [16] and in [18] was inactive. The figures for the Potency in [15], in [17] and in assay [21] were 3.16 µM (active), > 46 µM (inactive) and 2 µM (active), respectively. Moreover, the Potency entry in assay [19], in assay [20], in [10], in [1], in assay [2] and in [3] was “inactive” each time. Also, the Potency entry in assay [4] and in assay [9] was “inactive” each time.

These data come from PubChem BioAssay (NCATS).
